Several values for one entry are separate records, joined by “and”; a condition that tells them apart may be missing. Identical values can stand only once.
tested on: H9c2; test: protection of cardiomyocytes from stress damage, SAR follow-up, cell-based, panel, H9c2 and HL-1, ATP luminescence, set 2 (AID 651871); details: H9c2/HL-1 cardiomyocytes, 2-deoxyglucose stress, with 2-deoxyglucose; run 10, at 79 µM (top of the series) unless noted;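 note: cells exposed to stressor for 2 h before ATP readout; reference of the scale not given here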

| SMILES | activity (protection/inhibition) |
| --- | --- |
| COc1ccc2c(c1OC)C(=O)N1c3ccccc3C(=O)N(Cc3cccc(Cl)c3Cl)C21 (stereo not drawn) | 76% and 73.8% and -3.2% |
| COc1ccc2nc(-c3cc(OC)c(OC)c(OC)c3)cc(C(=O)NCC(=O)Nc3ccc(C(C)=O)cc3)c2c1 | 78.3% |
| CCOC(=O)c1cccc(NC(=O)CNC(=O)c2cc(-c3cc(OC)c(OC)c(OC)c3)nc3ccccc23)c1 | 82.3% [run 10, at 39.5 µM] |
